Calls of active or inactive are those of the source.

Assay [1] concerns XIP peptide (Xip251-270) binding. Put plainly: small-molecule binders of XIP peptide, primary screen, biochemical, small-molecule microarray, fluorescence 635/667 nm, 0.1 µg/mL protein (AID 1182). The note with it: fluorescent protein binding, 635 nm, higher = more signal, called active from +8 up or from −8 down.
Assay [2] has as its system XIP peptide (Xip251-270). Put plainly: small-molecule binders of XIP peptide, primary screen, biochemical, small-molecule microarray, fluorescence 635/667 nm, 0.5 µg/mL protein (AID 1183). Conditions: small-molecule microarray binding, fluorescence 635 nm; higher = more signal.
The nature of assay [3]: Plasmodium falciparum growth inhibition, primary screen, strain 3D7, DAPI fluorescence, 100 nL (AID 1184).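 Further: parasites grown inside human red blood cells in medium with human serum.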 Conditions: P. falciparum 3D7 growth, 3 d, higher = more signal.
Assay [4] deals with Homeobox protein Hox-A13 (Mus musculus) (UniProt Q62424). The assay can be described thus: inhibitors of HoxA13-DNA binding, primary screen, biochemical, fluorescence polarization, labeled oligonucleotide (AID 1185). The note with it: 15 min, higher = more signal, called active from +8 up or from −8 down. A general note: In fluorescence polarisation assays a small probe gives low polarisation when free and higher when bound to something large.
Sequence of Homeobox protein Hox-A13 (Mus musculus) (Q62424 whole entry, looked up): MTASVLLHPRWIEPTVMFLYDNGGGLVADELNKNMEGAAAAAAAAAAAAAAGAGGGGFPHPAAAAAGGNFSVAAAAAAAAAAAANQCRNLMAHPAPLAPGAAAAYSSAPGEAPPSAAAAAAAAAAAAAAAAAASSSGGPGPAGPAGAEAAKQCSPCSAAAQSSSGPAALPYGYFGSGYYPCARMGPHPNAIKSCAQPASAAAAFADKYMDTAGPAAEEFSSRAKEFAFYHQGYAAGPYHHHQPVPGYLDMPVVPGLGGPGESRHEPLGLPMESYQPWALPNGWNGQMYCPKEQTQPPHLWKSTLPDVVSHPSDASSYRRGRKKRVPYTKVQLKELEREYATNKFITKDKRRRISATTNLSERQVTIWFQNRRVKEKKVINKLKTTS

As to `O=C1C[C@@H](O)[C@@H](O)[C@@H]2[C@@H]3C(=O)N(Cc4ccc5c(c4)OCO5)C(=O)[C@@H]3CC[C@H]12`, the results for the composite z-score in assay [1] and in assay [2] were 0.245 (inactive) and 0.0056, respectively. For the same molecule, the z-score was 1.57 in assay [3] and -0.523 (inactive) in assay [4].

With `O=C1[C@H]2[C@H]3[C@H](O)[C@H](O)CC(=NOC[C@@H](O)COCc4ccco4)[C@H]3CC[C@H]2C(=O)N1c1ccc(F)cc1F`, the composite z-score was -0.774 (inactive) in assay [1] and 0.415 in assay [2]. For the same molecule, the z-score in assay [3] was -0.644; in assay [4], 0.794 (inactive).

`Cc1ccc(S(=O)(=O)N[C@H]2COC(=O)CC=C[C@@H](C)COC(=O)CC=C[C@@H]2C)cc1`: the composite z-score in assay [1] was 0.172 (inactive); in assay [2], 0.921. Besides, the z-score in assay [3] is 0.641; in assay [4], -1.06 (inactive).

On to `COC(=O)CC=C[C@@H](C)[C@H](OCc1cccc(-c2ccccc2)c1)C1CCCCC1`, for which the composite z-score is 0.704 (inactive) in assay [1] and 0.881 in assay [2]. Besides, the z-score is -0.257 in assay [3] and -1.35 (inactive) in assay [4].

As for `C[C@H](ON=C1[C@H]2CCn3c(=O)n(-c4ccccc4)c(=O)n3[C@H]2[C@H](O)[C@@H]2O[C@H]12)c1cn([C@H](CO)Cc2ccccc2)nn1`, the composite z-score in assay [1] is 2.76 (inactive); in assay [2] it was 0.238. Besides, the results for the z-score in assay [3] and in assay [4] were 0.0242 and -3.02 (inactive), respectively.

For the molecule `CO[C@H]1COC(=O)[C@@H](C)COC(=O)[C@H](COCc2ccccc2)NC(=O)CC=C[C@H]1C`, the figures for the composite z-score in assay [1] and in assay [2] were -0.0299 (inactive) and -0.474, respectively. Besides, the z-score is -0.386 in assay [3] and -1.96 (inactive) in assay [4].

In the case of `COc1ccc(O[C@H]2C=C[C@@H](c3ccccc3)O[C@@H]2COC(=O)CCC(C)=NOC[C@@H](O)[C@H]2O[C@@H]3OC(C)(C)O[C@@H]3[C@H]2O)cc1`, the results for the composite z-score in assay [1] and in assay [2] were 0.162 (inactive) and -0.0871, respectively. The z-score in assay [3] was 0.651; in assay [4], -5.83 (inactive).

As for `CCc1cc2c(nc1CC)CCN(CCC(C)=NO[C@@H](C)c1cn([C@H](CO)Cc3ccccc3)nn1)C2`, the composite z-score is 0.444 (inactive) in assay [1] and 0.704 in assay [2]. Further, the z-score in assay [3] is -1.72; in assay [4], -6.65 (inactive).

Regarding `COC(=O)C1=C(C)N(Cc2ccccc2)[C@]23O[C@](C(=O)OC)(C(=O)N2[C@@H]1c1ccccc1)C(C(=O)OC)=C3C(=O)OC`, the composite z-score in assay [1] was 1.49 (inactive); in assay [2] it was 0.435. For the same molecule, the figures for the z-score in assay [3] and in assay [4] were -1.08 and -3.67 (inactive), respectively.

Consider `CC(CCN1CCCc2nc(C)c(C)cc21)=NOC(C)CN1CCCCc2nc(C)c(C)cc21` (stereo not given), for which the composite z-score in assay [1] was -0.053 (inactive); in assay [2] it was 0.725. The z-score in assay [3] is -0.153; in assay [4], -6.78 (inactive).

As for `CCN1C(=O)[C@H]2[C@H]3[C@H](O)[C@H](O)CC(=O)[C@H]3CC[C@H]2C1=O`, the results for the composite z-score in assay [1] and in assay [2] were 0.809 (inactive) and 0.453, respectively. In addition, the z-score in assay [3] is 1.05; in assay [4], 0.0412 (inactive).

`CO[C@H](C1CCCCC1)[C@H](C)C=CCC(=O)OCCCc1ccccc1`: the composite z-score was -0.74 (inactive) in assay [1] and 0.628 in assay [2]. For the same molecule, the figures for the z-score in assay [3] and in assay [4] were -0.45 and 1.25 (inactive), respectively.

In the case of `Cc1ccc(S(=O)(=O)N[C@H]2COC(=O)CC=C[C@H](C)[C@@H](NS(=O)(=O)c3ccc(C)cc3)COC(=O)CC=C[C@@H]2C)cc1`, the composite z-score was 0.127 (inactive) in assay [1] and -0.019 in assay [2]. The z-score is -0.304 in assay [3] and -0.449 (inactive) in assay [4].

On to `CCOC(=O)C1=NO[C@]2(C=C(Br)C3(OCCCO3)[C@H]3O[C@H]32)C1`, for which the results for the composite z-score in assay [1] and in assay [2] were -0.788 (inactive) and 0.857, respectively. Further, the z-score in assay [3] is 0.99; in assay [4] it was 0.136 (inactive).

For `COC(=O)CC=C[C@@H](C)[C@@H](C=NO[C@H](C)c1cn([C@H](CO)Cc2ccccc2)nn1)OC`, the composite z-score in assay [1] was 0.312 (inactive); in assay [2], 0.367. In addition, the z-score in assay [3] was -0.866; in assay [4], -1.89 (inactive).

On to `CCOC(=O)[C@H](CC(C)C)NC(=O)CCC1CC(OC(=O)NCCc2ccc(F)cc2)CC2(CCCC(COC(=O)NCCc3ccccc3OC)O2)O1` (stereo not given in full), for which the composite z-score in assay [1] was 0.742 (inactive); in assay [2], 0.578. Further, the z-score is -1.89 in assay [3] and -2.36 (inactive) in assay [4].

Take `CCOC(=O)NN=C1C[C@@H](O)[C@@H](O)[C@@H]2[C@@H]3C(=O)N(Cc4ccccc4)C(=O)[C@@H]3CC[C@H]12`: the composite z-score is -0.405 (inactive) in assay [1] and 0.0213 in assay [2]. Moreover, the figures for the z-score in assay [3] and in assay [4] were -0.179 and -1.48 (inactive), respectively.

With `O=C1C2=CC[C@H]3C(=O)N(c4cccc(Oc5ccccc5)c4)C(=O)[C@H]3[C@H]2[C@H](O)[C@@H]2O[C@H]12`, the figures for the composite z-score in assay [1] and in assay [2] were -0.0743 (inactive) and 0.182, respectively. Moreover, the z-score in assay [3] is 0.86; in assay [4] it was -2.99 (inactive).

For `O=C(NN=C1C[C@@H](O)[C@@H](O)[C@@H]2[C@@H]3C(=O)N(C4CCCCC4)C(=O)[C@@H]3CC[C@@H]12)OCc1ccccc1`, the composite z-score in assay [1] is 0.152 (inactive); in assay [2], -0.0414. For the same molecule, the z-score in assay [3] is -0.321; in assay [4] it was -3.09 (inactive).

On to `C[C@@H](c1ccccc1)N1C(=O)[C@H]2[C@H]3[C@H](O)[C@H](O)CC(=O)[C@H]3CC[C@H]2C1=O`, for which the composite z-score in assay [1] is -0.286 (inactive); in assay [2] it was 0.251. Also, the z-score in assay [3] is 0.676; in assay [4] it was 0.0632 (inactive).

The record behind these values is PubChem BioAssay.
